PubChem BioAssay
The list shows a part of the results. Active and inactive are the calls of the source. Cut-off read from the data, not from the text of the source, unless noted: active = inhibition above about 44%; inactive = the rest.

What was measured:
[1] = StAR promoter reporter inhibitors, counter-screen for LRH-1 inverse agonist project, cell-based, luminescence, high throughput (AID 651611; in the data active = inhibition above about 28%); details: StAR promoter luciferase reporter counterscreen, at 3.6 µM, active compounds read high
[2] = VP16 transactivation reporter inhibitors, counter-screen for LRH-1 inverse agonist project, cell-based, luminescence, high throughput (AID 651615; in the data active = inhibition above about 33%); details: Gal4-VP16 luciferase reporter cells, at 3.6 µM, active compounds read high
[3] = growth loss of phage-infected RecBCD+ E. coli, confirmation, RecBCD inhibitor project, absorbance, E. coli V66, T4 gene 2 phage (AID 651982;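 active = mean inhibition over triplicates exceeding the hit threshold derived in the original primary screen, cut at about 11% in these data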); details: E. coli V66 + T4 2- phage, growth OD; at 11.9 µM; active compounds read high
[4] = E. coli viability inhibition, counter-screen for RecBCD inhibitor project, absorbance, high throughput (AID 651983; in the data active = inhibition above about 20%;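 note: E. coli strain V66 grown with compound alone and no phage infection; 0% = bacteria with DMSO vehicle only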); details: absorbance (OD) growth, at 11.9 µM, active compounds read high
[5] = growth loss of phage-infected AddAB-carrying E. coli, confirmation, counter-screen for RecBCD inhibitor project, absorbance, E. coli V3065, T4 phage (AID 651984;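 active = mean inhibition above the solvent-only control wells' mean plus 3 SD, cut at about 22% in these data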;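 note: higher means less bacterial growth from phage killing when AddAB is blocked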); details: E. coli expressing H. pylori AddAB + T4 phage, OD growth; at 11.9 µM; active compounds read high; gene 2 mutant T4, recBCD-deleted host
[6] = target: Steroidogenic factor 1 (Homo sapiens) (UniProt Q13285); test: SF1 (NR5A1) inverse agonists, counter-screen for LRH-1 inverse agonist project, cell-based, luminescence, high throughput (AID 651614); details: cell-based SF1 luciferase reporter, at 3.6 µM, active compounds read high;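 note: cells cotransfected with StAR promoter reporter and SF1 expression vector; 0% = vehicle on cells with receptor and 100% = vehicle on cells lacking receptor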
[7] = target: Nuclear receptor subfamily 5 group A member 2 (Homo sapiens) (UniProt O00482); test: LRH-1 (NR5A2) inverse agonists, retest, confirmation, cell-based, luminescence (AID 651613; in the data active = inhibition above about 42%;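 note: HEK293T cells co-transfected with LRH-1 and StAR promoter luciferase reporter; 0% = vehicle wells and 100% = parental cells lacking receptor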); details: cell-based LRH-1 luciferase reporter, inverse agonism; at 3.6 µM; active compounds read high
[8] = Gal4-VP16 luciferase reporter inhibitors, counter-screen for COUP-TFII antagonist project, cell-based, luminescence, HEK293 (AID 687007; in the data active = inhibition above about 13%); details: at 8.5 µM, active compounds read high
[9] = target: COUP transcription factor 2 (Homo sapiens) (UniProt P24468); test: NR2F2 transcriptional activity inhibitors, confirmation, cell-based, luciferase reporter, HEK293, triplicate (AID 687008;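 active = mean inhibition over three repeats above a set limit taken from the earlier primary screen, cut at about 38% in these data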;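 note: 100% = cells given the luciferase reporter alone without the COUP-TF2 vector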); details: HEK293 NGFI-A luciferase reporter, luminescence; at 8.5 µM; active compounds read high
[10] = system: transactivating tegument protein VP16 (Human herpesvirus 1); test: VP16 transactivation reporter inhibitors, counter-screen for SRC2 inhibitor project, cell-based, luminescence, single concentration (AID 652007; in the data active = inhibition above about 36%); details: cell-based VP16 transactivation luciferase reporter, at 8.9 µM, active compounds read high
[11] = target: Nuclear receptor coactivator 2 (Homo sapiens) (UniProt Q15596); test: SRC2 coactivator transcriptional activity inhibitors, confirmation, cell-based, luminescence, HEK293, triplicate (AID 652008;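 active = mean inhibition above 46.5%, the solvent-only control mean plus 3 SD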;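 note: 0% = DMSO-treated cells and 100% = Gossypol at 36 µM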); details: HEK293 GAL4-SRC2 luciferase reporter, at 8.9 µM, active compounds read high
Sequence of Nuclear receptor coactivator 2 (Homo sapiens) (Q15596 whole entry, looked up, the tested form may be a part): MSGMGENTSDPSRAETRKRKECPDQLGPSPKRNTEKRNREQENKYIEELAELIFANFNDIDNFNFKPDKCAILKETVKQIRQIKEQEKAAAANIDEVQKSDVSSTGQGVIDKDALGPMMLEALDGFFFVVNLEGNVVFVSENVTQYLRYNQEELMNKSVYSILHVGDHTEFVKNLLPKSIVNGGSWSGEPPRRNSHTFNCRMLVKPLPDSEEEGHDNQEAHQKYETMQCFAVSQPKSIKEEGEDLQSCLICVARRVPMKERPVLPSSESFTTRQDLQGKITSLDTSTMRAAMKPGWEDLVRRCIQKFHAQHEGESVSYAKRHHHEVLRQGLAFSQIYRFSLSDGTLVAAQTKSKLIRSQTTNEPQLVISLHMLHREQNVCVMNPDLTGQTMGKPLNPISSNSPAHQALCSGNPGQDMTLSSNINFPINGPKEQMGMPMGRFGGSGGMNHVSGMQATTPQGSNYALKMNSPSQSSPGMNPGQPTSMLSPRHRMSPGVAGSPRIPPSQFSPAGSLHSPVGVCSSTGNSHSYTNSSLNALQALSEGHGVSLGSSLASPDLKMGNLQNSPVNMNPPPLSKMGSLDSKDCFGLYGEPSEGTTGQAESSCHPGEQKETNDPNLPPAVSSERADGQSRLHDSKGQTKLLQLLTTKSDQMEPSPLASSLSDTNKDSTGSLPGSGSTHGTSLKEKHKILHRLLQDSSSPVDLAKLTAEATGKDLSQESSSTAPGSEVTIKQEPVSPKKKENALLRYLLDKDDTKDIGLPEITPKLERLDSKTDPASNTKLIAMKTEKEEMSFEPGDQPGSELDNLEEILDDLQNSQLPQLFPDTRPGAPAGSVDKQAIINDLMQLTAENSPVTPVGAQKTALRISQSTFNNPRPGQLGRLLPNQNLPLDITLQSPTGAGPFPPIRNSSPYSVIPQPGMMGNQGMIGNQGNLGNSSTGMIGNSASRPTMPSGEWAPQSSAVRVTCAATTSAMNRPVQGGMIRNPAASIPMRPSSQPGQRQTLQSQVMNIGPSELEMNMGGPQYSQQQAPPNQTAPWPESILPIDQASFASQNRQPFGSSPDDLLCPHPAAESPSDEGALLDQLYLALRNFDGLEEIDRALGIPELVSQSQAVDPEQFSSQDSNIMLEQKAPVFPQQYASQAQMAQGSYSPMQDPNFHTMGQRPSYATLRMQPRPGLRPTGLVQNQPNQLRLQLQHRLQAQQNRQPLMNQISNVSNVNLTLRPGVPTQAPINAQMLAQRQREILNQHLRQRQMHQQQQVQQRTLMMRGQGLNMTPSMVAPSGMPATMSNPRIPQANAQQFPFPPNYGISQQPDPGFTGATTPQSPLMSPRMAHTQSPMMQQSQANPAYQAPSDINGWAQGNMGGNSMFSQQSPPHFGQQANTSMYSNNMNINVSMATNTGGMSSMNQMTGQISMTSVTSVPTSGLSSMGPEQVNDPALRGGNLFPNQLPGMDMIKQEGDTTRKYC

Sequence of Steroidogenic factor 1 (Homo sapiens) (Q13285 whole entry, looked up): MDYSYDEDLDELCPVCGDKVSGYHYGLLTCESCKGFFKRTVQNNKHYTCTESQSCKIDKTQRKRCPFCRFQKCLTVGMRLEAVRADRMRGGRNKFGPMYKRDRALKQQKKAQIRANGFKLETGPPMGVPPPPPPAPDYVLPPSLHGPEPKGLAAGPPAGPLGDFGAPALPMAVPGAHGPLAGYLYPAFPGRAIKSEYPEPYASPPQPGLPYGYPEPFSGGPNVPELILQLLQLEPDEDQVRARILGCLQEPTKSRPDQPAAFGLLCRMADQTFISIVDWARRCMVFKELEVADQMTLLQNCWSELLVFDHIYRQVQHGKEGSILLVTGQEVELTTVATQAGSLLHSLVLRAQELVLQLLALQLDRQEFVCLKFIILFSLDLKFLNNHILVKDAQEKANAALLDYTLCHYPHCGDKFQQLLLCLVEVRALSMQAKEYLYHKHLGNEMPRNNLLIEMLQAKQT
Sequence of Nuclear receptor subfamily 5 group A member 2 (Homo sapiens) (O00482 whole entry, looked up, the tested form may be a part): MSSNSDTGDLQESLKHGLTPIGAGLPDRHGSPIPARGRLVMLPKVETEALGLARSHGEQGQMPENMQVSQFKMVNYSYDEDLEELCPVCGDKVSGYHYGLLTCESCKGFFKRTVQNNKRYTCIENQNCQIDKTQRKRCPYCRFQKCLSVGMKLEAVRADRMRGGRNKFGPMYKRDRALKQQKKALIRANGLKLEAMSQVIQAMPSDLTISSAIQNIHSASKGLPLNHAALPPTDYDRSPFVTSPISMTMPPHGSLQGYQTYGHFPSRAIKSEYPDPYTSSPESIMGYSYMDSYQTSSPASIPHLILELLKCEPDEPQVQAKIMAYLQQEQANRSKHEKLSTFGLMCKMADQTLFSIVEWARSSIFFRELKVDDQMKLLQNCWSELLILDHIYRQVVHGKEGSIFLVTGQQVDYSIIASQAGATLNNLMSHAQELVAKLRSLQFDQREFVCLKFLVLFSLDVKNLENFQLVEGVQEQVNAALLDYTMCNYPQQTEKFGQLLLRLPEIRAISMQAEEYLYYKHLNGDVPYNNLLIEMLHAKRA
Sequence of COUP transcription factor 2 (Homo sapiens) (P24468 whole entry, looked up): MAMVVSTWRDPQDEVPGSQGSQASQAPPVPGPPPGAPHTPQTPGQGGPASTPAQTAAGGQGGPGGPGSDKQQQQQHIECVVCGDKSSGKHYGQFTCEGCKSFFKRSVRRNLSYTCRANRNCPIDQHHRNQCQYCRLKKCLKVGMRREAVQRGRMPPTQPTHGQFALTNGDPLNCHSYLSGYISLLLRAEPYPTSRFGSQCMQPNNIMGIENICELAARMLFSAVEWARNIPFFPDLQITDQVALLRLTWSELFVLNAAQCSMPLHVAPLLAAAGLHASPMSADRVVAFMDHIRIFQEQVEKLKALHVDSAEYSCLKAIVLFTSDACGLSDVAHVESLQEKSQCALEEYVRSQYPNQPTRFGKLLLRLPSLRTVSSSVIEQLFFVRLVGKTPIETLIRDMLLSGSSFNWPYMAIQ

**Q.** For CC(C)(C)C(=O)/C(=C/c1cccc([N+](=O)[O-])c1)n1cncn1, which inhibition [1] is on record?
**A.** 87.2% (active)

**Q.** What about the inhibition [2] of the same molecule?
**A.** 83.7% (active)

**Q.** Which inhibition [3] does the source give for Cc1ccc(-c2cnc(C(O)c3cc(Cl)cc(Cl)c3)[nH]2)cc1 (stereo unspecified) here?
**A.** 12.2% (active)

**Q.** What about the inhibition [4] of the same molecule?
**A.** 16.9% (inactive)

**Q.** What about the inhibition [5] of the same molecule?
**A.** 16.9% (inactive)

**Q.** With COc1cccc(N2CCN(CC(=O)Nc3ccc(-n4cnnn4)cc3)CC2)c1 as the molecule, how does the inhibition [6] read?
**A.** 48.9% (active)

**Q.** What does the source list for COc1ccc(-c2nc3c([nH]2)c(=O)n(C)c(=O)n3C)c(OC)c1?
**A.** inhibition [7]: 24.5% (inactive); inhibition [6]: 12.7% (inactive)

**Q.** For CC(C)(C)C(=O)Nc1c(Br)c(C2CC2)nn1-c1ccccc1, which inhibition [3] is on record?
**A.** -0.86% (inactive)

**Q.** And the inhibition [4]?
**A.** -0.19% (inactive)

**Q.** What about the inhibition [5] of the same molecule?
**A.** 0.42% (inactive)

**Q.** Which inhibition [1] does the source give for O=C(Nc1ccc(Br)cn1)C1CCN(S(=O)(=O)c2cccs2)CC1 here?
**A.** 13.5% (inactive)

**Q.** What about the inhibition [7] of the same molecule?
**A.** 48.4% (active)

**Q.** And the inhibition [6]?
**A.** 50.2% (active)

**Q.** What about the inhibition [2] of the same molecule?
**A.** 45.3% (active)

**Q.** What about the inhibition [8] of the same molecule?
**A.** 13.1% (active)

**Q.** What about the inhibition [9] of the same molecule?
**A.** 48.2% (active)

**Q.** Which inhibition [3] does the source give for COc1cccc(C(O)c2ncc(-c3ccc4ccccc4c3)[nH]2)c1 (stereo unspecified) here?
**A.** 7.6% (inactive)

**Q.** And the inhibition [4]?
**A.** 10.9% (inactive)

**Q.** And the inhibition [5]?
**A.** 13.4% (inactive)

**Q.** With O=C1c2ccccc2C2=Nc3ccccc3SC(c3ccccc3F)C12 (stereo unspecified) as the molecule, how does the inhibition [3] read?
**A.** 8.51% (inactive)

**Q.** And the inhibition [4]?
**A.** 8.52% (inactive)

**Q.** What about the inhibition [5] of the same molecule?
**A.** 3.38% (inactive)

**Q.** With CC(=O)Nc1ccc(NC(=O)CSc2nnc(-c3ccco3)n2Cc2ccco2)cc1 as the molecule, how does the inhibition [7] read?
**A.** 58.2% (active)

**Q.** And the inhibition [6]?
**A.** 59.9% (active)

**Q.** Which inhibition [7] does the source give for COC(=O)c1ccc(OCC2c3cc(OC)c(OC)cc3CCN2C(=O)c2ccco2)cc1 (stereo unspecified) here?
**A.** 52.8% (active)

**Q.** And the inhibition [6]?
**A.** 53% (active)

**Q.** Which results are given for CC(N)C(=O)NC(CO)C(O)C(N)C=O (stereo unspecified)?
**A.** inhibition [7]: 56.3% (active); inhibition [6]: 55.5% (active)

**Q.** With CCc1cc(-c2nnn(CCC3COCCO3)c2CC)ccc1-c1cn(Cc2ccc3ccccc3c2)nn1 (stereo unspecified) as the molecule, how does the inhibition [1] read?
**A.** 0.97% (inactive)

**Q.** What about the inhibition [7] of the same molecule?
**A.** 34.7% (inactive)

**Q.** And the inhibition [6]?
**A.** 42.3% (inactive)

**Q.** What about the inhibition [2] of the same molecule?
**A.** 39.4% (active)

**Q.** And the inhibition [8]?
**A.** -21.8% (inactive)

**Q.** What about the inhibition [9] of the same molecule?
**A.** 42% (active)

**Q.** Which results are given for CCNC(=S)N(CCc1c(C)[nH]c2ccc(C)cc12)Cc1ccco1?
**A.** inhibition [3]: -0.28% (inactive); inhibition [4]: -0.24% (inactive); inhibition [5]: -0.97% (inactive)

**Q.** Which inhibition [1] does the source give for CC(C)(C)C(=O)/C(=C\c1cccc([N+](=O)[O-])c1)n1cncn1 here?
**A.** 84.9% (active)

**Q.** What about the inhibition [2] of the same molecule?
**A.** 85% (active)

**Q.** With O=C1/C(=C\c2ccccc2)CN(C(=O)CCN2CCCCC2)C/C1=C/c1ccccc1 as the molecule, how does the inhibition [1] read?
**A.** 56.7% (active)

**Q.** What about the inhibition [7] of the same molecule?
**A.** 84.7% (active)

**Q.** What about the inhibition [6] of the same molecule?
**A.** 84.8% (active)

**Q.** And the inhibition [2]?
**A.** 73.7% (active)

**Q.** And the inhibition [10]?
**A.** 85.7% (active)

**Q.** What about the inhibition [11] of the same molecule?
**A.** -4.61% (inactive)

**Q.** Which inhibition [3] does the source give for C=CCn1c(=O)c(C(=O)NCc2ccc3c(c2)OCO3)c(O)c2ccccc21 here?
**A.** 4.97% (inactive)

**Q.** What about the inhibition [4] of the same molecule?
**A.** 6.78% (inactive)

**Q.** And the inhibition [5]?
**A.** 6.71% (inactive)

**Q.** Which inhibition [3] does the source give for CCCCC(=O)NC(c1ccc(OC)c(OC)c1)c1ccc2cccnc2c1O (stereo unspecified) here?
**A.** 13.9% (active)

**Q.** And the inhibition [4]?
**A.** 17.6% (inactive)

**Q.** What about the inhibition [5] of the same molecule?
**A.** 25.8% (active)

**Q.** With CC1(C(=O)NS(=O)(=O)c2ccccc2)CCN1C(=O)C/C=C/c1ccccc1 (stereo unspecified) as the molecule, how does the inhibition [3] read?
**A.** -4.38% (inactive)

**Q.** And the inhibition [4]?
**A.** -3.55% (inactive)

**Q.** What about the inhibition [5] of the same molecule?
**A.** -0.33% (inactive)

**Q.** With CN(C)c1ccc2nc3ccc(=[N+](C)C)cc-3sc2c1 as the molecule, how does the inhibition [7] read?
**A.** 59.9% (active)

**Q.** And the inhibition [6]?
**A.** 66.7% (active)

**Q.** And the inhibition [2]?
**A.** 52.9% (active)

**Q.** Which results are given for Cc1ccc(C(=O)Sc2cccccc2=O)cc1?
**A.** inhibition [1]: 98.1% (active); inhibition [7]: 107% (active); inhibition [6]: 98.6% (active); inhibition [2]: 96.8% (active); inhibition [10]: 92.9% (active); inhibition [11]: 99.2% (active)

**Q.** Which results are given for CC(=O)NC(c1cccs1)c1cc(Br)c2cccnc2c1O (stereo unspecified)?
**A.** inhibition [3]: 10.7% (inactive); inhibition [4]: 16.4% (inactive); inhibition [5]: 16.1% (inactive)

**Q.** What does the source list for C#CCN(C[C@@H]1[C@@H](OC(=O)Nc2cccs2)[C@@H](OC(=O)Nc2cccs2)Cn2c(=O)ccc(=O)n21)S(=O)(=O)c1ccc(C)cc1?
**A.** inhibition [1]: 32% (active); inhibition [7]: 54.4% (active); inhibition [6]: 54.8% (active); inhibition [2]: 36.8% (active); inhibition [10]: 26.4% (inactive); inhibition [11]: 88.2% (active)

**Q.** Which results are given for Cc1cccc(/C=C(\c2nc3ccccc3[nH]2)S(=O)(=O)c2ccccc2)c1?
**A.** inhibition [1]: 43.2% (active); inhibition [7]: 35.1% (inactive); inhibition [6]: 48.8% (active); inhibition [2]: 54.1% (active); inhibition [10]: 10.3% (inactive); inhibition [11]: 50.5% (active)

**Q.** With Cc1scc(C(=O)N/N=C/c2ccc([N+](=O)[O-])o2)c1C as the molecule, how does the inhibition [1] read?
**A.** 42.8% (active)

**Q.** What about the inhibition [7] of the same molecule?
**A.** 76.3% (active)

**Q.** What about the inhibition [6] of the same molecule?
**A.** 73.5% (active)

**Q.** What about the inhibition [2] of the same molecule?
**A.** 25.1% (inactive)

**Q.** What about the inhibition [10] of the same molecule?
**A.** 62.4% (active)

**Q.** And the inhibition [11]?
**A.** 68% (active)

**Q.** With O=C(N/N=C/c1ccc([N+](=O)[O-])s1)c1cccnc1 as the molecule, how does the inhibition [1] read?
**A.** 13.9% (inactive)

**Q.** And the inhibition [2]?
**A.** 7.08% (inactive)

**Q.** With CCN1CCN(c2nc(Nc3cc(OC)ccc3OC)nc(Nc3cc(OC)ccc3OC)n2)CC1 as the molecule, how does the inhibition [3] read?
**A.** -0.69% (inactive)

**Q.** And the inhibition [4]?
**A.** -0.86% (inactive)

**Q.** And the inhibition [5]?
**A.** -2.43% (inactive)

**Q.** Which results are given for Cn1cc(C(=O)c2ccc(Cl)cc2)cc1-c1nc2ccccc2n1C?
**A.** inhibition [7]: 51.9% (active); inhibition [6]: 49.8% (active)

**Q.** For COc1ccc(/C=C/C(=O)O)cc1O, which inhibition [1] is on record?
**A.** 1.72% (inactive)

**Q.** What about the inhibition [2] of the same molecule?
**A.** 2.63% (inactive)

**Q.** Which results are given for CC1CCC/C=C/C(=O)c2c(O)cc(O)cc2CC(=O)O1 (stereo unspecified)?
**A.** inhibition [1]: 8.63% (inactive); inhibition [7]: 35.8% (inactive); inhibition [6]: 12.9% (inactive); inhibition [2]: 29.1% (inactive); inhibition [10]: 19.4% (inactive); inhibition [11]: 33.2% (inactive)

**Q.** Which results are given for NC1=NC(=O)C(Cc2cccc(Cl)c2Cl)S1 (stereo unspecified)?
**A.** inhibition [3]: 0.33% (inactive); inhibition [4]: 0.21% (inactive); inhibition [5]: -2.48% (inactive)

**Q.** Which inhibition [3] does the source give for CCn1cc(C(=O)NCCO)c(=O)c2cc(F)c(N3CCN(C)CC3)cc21 here?
**A.** 103% (active)

**Q.** And the inhibition [4]?
**A.** 104% (active)

**Q.** What about the inhibition [5] of the same molecule?
**A.** 104% (active)
